Source: PubChem (National Center for Advancing Translational Sciences (NCATS))
This excerpt belongs to a sample that is enriched for hits.
Pf Dd2 growth: qHTS Primary assay for Inhibitors of Plasmodium falciparum Dd2 growth in vitro | P. falciparum Dd2 growth, SYBR Green, 72 h | Potency, µM (highest dose often 28.9 µM), for the others: at the highest dose activity, negative = inhibition, usual class: inhibitors | 120,000 tested, 4.3% active | AID 1347417, 2020; active means well fitted inhibition curve with a large enough effect;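 further: plate controls were DMSO vehicle for no effect and reference drug for full effect; nearly all actives have a fitted effect of over 65% in size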
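Infected erythrocytes (Dd2, 0.3% parasitemia, 2.5% hematocrit final) are added to compound in RPMI-1640/Albumax II medium, grown 72 h at 37C in low oxygen, then lysed with saponin/Triton-X containing SYBR Green and read by fluorescence.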
An asterisk follows results filed as active; [ ] = remark or other dose. Potency means the concentration at half of the fitted maximal effect.

OCc1ccc(CN2CC[C@@H](c3ccc4ccccc4c3)[C@H](O)C2)o1 was read as Pf Dd2 growth -20%.
Screening O=C1NC2(CCN(C(=O)CCc3cccnc3)CC2)CC1c1ccccc1 (stereo unspecified) returned Pf Dd2 growth 8%.
Screening COCCN1C(=O)c2ccccc2C(C(=O)NCc2ccccc2)C12CCCC2 (stereo unspecified) returned Pf Dd2 growth -15%.
`N#Cc1ccc(C(=O)N2CCCCCCNC(=O)[C@@H]3C[C@@H](c4nc(-c5cccnc5)no4)C[C@@H]32)cc1` gave Pf Dd2 growth -15%.
For COCC1CN(C(=O)Cc2ccc(OC)c(Cl)c2)CC12CCNCC2 (stereo unspecified) the results were Pf Dd2 growth 13%.
Cc1nc(-c2cn(C3CCCN(C(=O)c4cccc(N(C)C)c4)C3)nn2)no1 (stereo unspecified) was read as Pf Dd2 growth inactive.
For CCCNC(=O)Cc1csc2nc(C)c(-c3cc(C)n(-c4ccc(C)cc4)n3)c(=O)n12 the results were Pf Dd2 growth inactive.
CCN(CC)C(=O)N1C[C@@H](Oc2cccnc2)C[C@H]1C(=O)N1CCOCC1 was read as Pf Dd2 growth -25%.
For Cn1nc(C2CCNC2)c2c(C(=O)NCc3ccc(F)cc3)cc(C3CC3)nc21 (stereo unspecified) the results were Pf Dd2 growth -23%.
For COCCNC(=O)C[C@@H]1C[C@H]2O[C@H](CNC3CCCC3)[C@@H](O)[C@H]2O1 the results were Pf Dd2 growth 23%[44.1 µM].
For CCCC1(CO)CCCN(Cc2nnc(-c3cccc(F)c3)o2)C1 (stereo unspecified) the results were Pf Dd2 growth inactive.
For CCOC(=O)c1c(C)oc2nc(C)nc(NCc3ccccc3OCC)c12 the results were Pf Dd2 growth 8.9µM*.
Screening C=CCNC(=O)C(NC(=O)c1ccc2c(c1)OCO2)C1CCN(C(=O)c2ccc(OC)cc2)CC1 (stereo unspecified) returned Pf Dd2 growth inactive.
`COc1ccc(CNC(=O)C(=O)Nc2cccc(C)c2C)cc1` gave Pf Dd2 growth 29%.
`CC(=O)c1ccc(NC(=O)c2sc3nc4c(cc3c2N)N2CCC4CC2)cc1` gave Pf Dd2 growth -15%.
Cc1cccc(C(=O)N2CCCCCCNC(=O)[C@@H]3C[C@@H](c4nc(-c5cccnc5)no4)C[C@@H]32)c1 was read as Pf Dd2 growth -7%.
For CC(C)(N)CN1CCOCC1 the results were Pf Dd2 growth 1%[115 µM].
Screening COc1cccc(C(=O)Nc2ccccc2-c2nc3ccccc3s2)c1 returned Pf Dd2 growth inactive.
`COC[C@@H]1CN(c2cnccn2)C[C@H]1C(=O)NCCc1ccccn1` gave Pf Dd2 growth 7%.
`COc1ccc(CN2C(=O)[C@@H]3C[C@@H](O)CN3C3(CN(C4CCN(C(C)=O)CC4)C3)C2=O)cc1` gave Pf Dd2 growth -9%.
`COc1ccc(N2C(=O)CCSC23C(=O)N(Cc2ccc(F)cc2)c2ccccc23)cc1Cl` (stereo unspecified) gave Pf Dd2 growth 11µM*.
Screening Cc1cn2nnc(C(=O)N3CCC(C(=O)NC4CCCCC4)CC3)c2c(=O)[nH]1 returned Pf Dd2 growth -11%.
For Cc1cccc(C)c1-c1nc(C(=O)NCc2ccc3c(c2)OCO3)n2ccccc12 the results were Pf Dd2 growth -9%.
For COC(=O)c1ccc(NC(=O)c2c(NCc3cccc(F)c3)sc3c2CCCC3)cc1 the results were Pf Dd2 growth 13µM*.
`COc1ccc(-c2nn(-c3ccccc3)cc2CN2CCN(C)C(C)C2)c(F)c1` (stereo unspecified) gave Pf Dd2 growth 11µM*.
Screening O=C1Cc2c(-c3ccccc3Oc3ccccc3)n[nH]c2CN1Cc1ccccc1 returned Pf Dd2 growth -18%[44.1 µM].
`COc1ccc(CCNC(=O)CC(c2cccc3c2OCO3)c2c[nH]c3ccccc23)cc1OC` (stereo unspecified) gave Pf Dd2 growth -18%.
Cc1ccc(N2C(=O)CSC23C(=O)N(CC(=O)Nc2ccccc2F)c2ccccc23)cc1C (stereo unspecified) was read as Pf Dd2 growth 11µM*.
`CC(C)NC(=O)c1cc2c(Cl)nc3ccccc3c2s1` gave Pf Dd2 growth 3%.
For Cn1cc(CC(=O)N2CCCc3ncc(C(=O)Nc4cccc(Cl)c4)cc32)c2ccccc21 the results were Pf Dd2 growth 4.5µM*.
`O=C1Nc2ccccc2C12CCN(Cc1ccsc1)CC2` gave Pf Dd2 growth 13%[44.1 µM].
For COc1ccc(NC(=O)O[C@@H]2CC[C@]3(C)C(CC[C@@H](O)[C@H]3CC(=O)NCc3ccc4c(c3)OCO4)[C@]2(C)CO)cc1 (stereo partly specified) the results were Pf Dd2 growth -22%.
Screening CN1C(=O)C2(CCN(C(=O)c3ccccn3)C2)c2ccccc21 (stereo unspecified) returned Pf Dd2 growth 5%[44.1 µM].
Screening COc1cc(C2c3c(oc4cc(C)c(C)cc4c3=O)C(=O)N2CCCN2CCOCC2)ccc1O (stereo unspecified) returned Pf Dd2 growth 12%.
Screening O=C(NCc1ccc(F)cc1)c1nc(-c2ccccc2)c2cnccn12 returned Pf Dd2 growth 4µM*.
